Screening data as filed in PubChem BioAssay.
CSC inhib – cancer stem cell viability inhibitors, primary screen, luminescence | cancer stem cell-like cells viability | inhibition, % at 7.5 µM | 300,000 compounds, 1.1% hits | AID 2717, 2010; in the data active = inhibition above about 75%; inconclusive = no clear call, values can overlap the other calls; tested in HMLE shEcad cells
A1 inh – caspase 3/7 activation in MEF A1-2A-BIM cells, primary screen, A1 inhibitor project, cell-based, luminescence, HTS; Caspase-Glo 3/7 luminescence, 3 h; percent of clofoctol response, vehicle zero; caspase activation, % (concentration not given with the values); 330,000 compounds, 0.066% hits; AID 2462, 2010;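 active = over half of replicate activation scores above 10%, or exactly half above 10 with the replicate mean above 10; inconclusive = replicate mean below 10 yet half the replicates above 10; inactive = over half of replicates below 10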
Beta apoptosis – inhibitors of cytokine-induced beta cell apoptosis, primary screen, luminescence. INS-1E cytokine-induced death, ATP luminescence, 48 h; percent of positive-control rescue, neutral wells zero. protection from apoptosis, % (test concentration not listed). 300,000 compounds, 0.8% hits;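 active = Every replicate reaches about 75%, or at least half do and their mean reaches it too, limit read from the data; inconclusive = At least half of replicates reach the limit but their mean does not; inactive = Under half of replicates reach the limit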;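 also: 0% = cytokine-treated negative control wells and 100% = positive control rescue; higher means more ATP so stronger rescue from cytokine killing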
Mdm2-MdmX inh – inhibitors of human Mdm2-MdmX association, primary screen, cell-based, luminescence, split luciferase, SaOS-2, uHTS | SaOS-2 split-luciferase Mdm2/MdmX complementation | inhibition, % at 8 µM | 330,000 compounds, 3% hits | AID 485346, 2010;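 active = inhibition of at least 50% at 8 µM in the primary screen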
Target sequence (O15151 whole entry, looked up): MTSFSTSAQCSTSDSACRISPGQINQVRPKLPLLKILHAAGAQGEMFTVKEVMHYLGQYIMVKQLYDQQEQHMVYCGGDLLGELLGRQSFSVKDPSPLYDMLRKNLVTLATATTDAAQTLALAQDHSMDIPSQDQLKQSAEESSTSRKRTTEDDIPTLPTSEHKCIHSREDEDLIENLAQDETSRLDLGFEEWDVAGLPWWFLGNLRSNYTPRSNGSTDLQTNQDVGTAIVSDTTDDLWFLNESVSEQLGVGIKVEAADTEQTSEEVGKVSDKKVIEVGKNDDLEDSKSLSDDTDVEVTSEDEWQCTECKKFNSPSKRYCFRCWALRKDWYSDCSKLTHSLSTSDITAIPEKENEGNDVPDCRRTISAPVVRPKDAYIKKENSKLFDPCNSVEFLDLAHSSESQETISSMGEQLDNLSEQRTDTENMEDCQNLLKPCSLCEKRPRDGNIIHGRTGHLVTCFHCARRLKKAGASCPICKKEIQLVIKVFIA
Target sequence (Q00987 whole entry, looked up): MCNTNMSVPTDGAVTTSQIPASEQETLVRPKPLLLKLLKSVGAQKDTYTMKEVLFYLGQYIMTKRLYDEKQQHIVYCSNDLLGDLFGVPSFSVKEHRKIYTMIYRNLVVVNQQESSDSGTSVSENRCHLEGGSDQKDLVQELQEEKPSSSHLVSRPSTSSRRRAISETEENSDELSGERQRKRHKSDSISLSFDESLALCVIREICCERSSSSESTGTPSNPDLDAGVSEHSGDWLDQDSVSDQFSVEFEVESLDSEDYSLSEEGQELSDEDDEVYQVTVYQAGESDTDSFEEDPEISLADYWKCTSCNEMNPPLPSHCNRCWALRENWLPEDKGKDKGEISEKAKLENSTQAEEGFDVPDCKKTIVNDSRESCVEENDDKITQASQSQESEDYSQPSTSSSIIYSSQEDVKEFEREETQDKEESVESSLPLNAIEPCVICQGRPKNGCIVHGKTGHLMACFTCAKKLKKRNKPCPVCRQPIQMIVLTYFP
aSyn UTR inh – MLPCN primary screen, SNCA 5' untranslated region. inhibition, % (tested at 7.5 µM). alpha-synuclein 5'UTR reporter, inhibitor activity. AID 1813, 2009. 300,000 compounds, 0.82% hits; in the data active = inhibition above about 60%; inconclusive = no clear call, values can overlap the other calls;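 also: H4 neuroglioblastoma cells stably carrying SNCA 5'UTR luciferase fusion; 0% = DMSO wells and 100% = positive control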
Mdm2 MdmX conf – Mdm2-MdmX complex disruptors, retested hits, confirmation, luminescence, single concentration. shares compounds with Mdm2-MdmX inh. Mdm2-MdmX binding, luminescent assay. inhibition, % at 8 µM. 10,000 compounds, 55% hits; in the data active = inhibition above about 40%
FLuc counter – full-length luciferase signal inhibition, confirmation, counter-screen for Mdm2/MdmX interaction inhibitor project, cell-based, single concentration, SaOS-2 | shares compounds with Mdm2-MdmX inh | SaOS-2 full-length luciferase counterscreen, luminescence | inhibition, % at 8 µM | 6,200 compounds, 77% hits;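 active = mean inhibition at 8 µM reaching about 37%, which flags the compound as non-specific, limit read from the data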;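 also: p53-null SaOS-2 cells with luciferase driven by a doxycycline-inducible promoter; compound on cells about two nights before reading with doxycycline added after day one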
Active calls of the source: *. Hits are enriched below; roughly 4.1% of the tested compounds scored in any of these assays.

Results for COc1ccc(-c2nc3ccccc3n2Cc2ccccc2)cc1 ?
CSC inhib: -5; A1 inh: 0; Beta apoptosis: -4; Mdm2-MdmX inh: 19; aSyn UTR inh: -14

What do the screens show for `COc1ccc(-c2cc(C(F)(F)F)nc(SCC(=O)Nc3ccc4c(c3)OCO4)n2)cc1`?
CSC inhib: 0; A1 inh: -1; Beta apoptosis: 12; Mdm2-MdmX inh: 44; aSyn UTR inh: 7

How did CCCC(=O)Nc1cccc(S(=O)(=O)N(C)c2ccccc2)c1 do in these assays?
CSC inhib: -1; A1 inh: 0; Beta apoptosis: -5; Mdm2-MdmX inh: 20; aSyn UTR inh: 17

How did O=C(Nc1ccc(OC(F)F)cc1)Nc1cccc(C(F)(F)F)c1 do in these assays?
CSC inhib: 71; A1 inh: 0; Beta apoptosis: 78*; Mdm2-MdmX inh: 76*; aSyn UTR inh: -51; Mdm2 MdmX conf: 93*; FLuc counter: 24

How did Cc1cnc(NC(=O)COc2cccc3c2OC(C)(C)C3)s1 do in these assays?
CSC inhib: -8; A1 inh: 1; Beta apoptosis: 1; Mdm2-MdmX inh: 77*; aSyn UTR inh: -13; Mdm2 MdmX conf: 68*; FLuc counter: 42*

How did CCCCn1c(CN2CCN(c3cccc(Cl)c3)CC2)nc2c1c(=O)[nH]c(=O)n2C do in these assays?
CSC inhib: -8; A1 inh: 0; Beta apoptosis: -8; Mdm2-MdmX inh: 53*; aSyn UTR inh: 39; Mdm2 MdmX conf: 62*; FLuc counter: 57*

How did Cc1ccc2c(CN3CCN(S(=O)(=O)c4ccccc4C(F)(F)F)CC3)cc(=O)oc2c1C do in these assays?
CSC inhib: 13; A1 inh: 1; Beta apoptosis: 16; Mdm2-MdmX inh: 15

Results for CCc1nn(CC(=O)NCCCc2ccccc2)c(=O)c2cc3cc(F)ccc3n12 ?
CSC inhib: -17; A1 inh: 1; Beta apoptosis: -1; Mdm2-MdmX inh: 56*; aSyn UTR inh: -8; Mdm2 MdmX conf: -1

What do the screens show for `COc1ccc(-c2cc(-c3nc4ccccn4c3NCc3ccccc3)ccc2OC)cc1`?
CSC inhib: 98*; A1 inh: -2; Beta apoptosis: 125*; Mdm2-MdmX inh: 99*; Mdm2 MdmX conf: 99*; FLuc counter: 52*

How did COc1ccc(C(=O)C2CCCN(S(=O)(=O)c3ccccc3F)C2)c(C)c1 (stereo not given) do in these assays?
CSC inhib: -6; A1 inh: 0; Beta apoptosis: -8; Mdm2-MdmX inh: 7; aSyn UTR inh: -4

Results for C[C@@H](NC(=O)/C(C#N)=C/c1ccc(O)c(O)c1)c1ccccc1 ?
CSC inhib: 52; A1 inh: 0; Beta apoptosis: 10; Mdm2-MdmX inh: 2

Results for CN(C)c1ccc(-n2cccc2/C=C/[N+](=O)[O-])cc1 ?
CSC inhib: 87*; A1 inh: -1; Beta apoptosis: 21; Mdm2-MdmX inh: 65*; aSyn UTR inh: -29; Mdm2 MdmX conf: 34

What do the screens show for `CCOc1cc(/C=C2\C(=O)N(Cc3ccc(C)cc3)C(C)=C2C(=O)OC)ccc1O`?
CSC inhib: 36; A1 inh: -1; Beta apoptosis: -1; Mdm2-MdmX inh: -1; aSyn UTR inh: -5

How did O=C(Nc1cccc(-c2csc(Nc3cccc(C(F)(F)F)c3)n2)c1)c1cc([N+](=O)[O-])cc(C(F)(F)F)c1 do in these assays?
CSC inhib: 62; A1 inh: 0; Beta apoptosis: 31; Mdm2-MdmX inh: 64*; aSyn UTR inh: -37; Mdm2 MdmX conf: 5

How did Cc1ccc2sc(N(CCCN(C)C)C(=O)c3ccc(S(=O)(=O)N(C)C4CCCCC4)cc3)nc2c1C do in these assays?
CSC inhib: 89*; A1 inh: 0; Mdm2-MdmX inh: 99*; aSyn UTR inh: -17; Mdm2 MdmX conf: 54*; FLuc counter: 67*

Results for Cc1cc2oc(=O)cc(Cn3ncc(Cl)c(Cl)c3=O)c2cc1Cl ?
CSC inhib: 80*; A1 inh: 0; Beta apoptosis: 110*; Mdm2-MdmX inh: 96*; aSyn UTR inh: 3; Mdm2 MdmX conf: 98*; FLuc counter: 54*

How did O=C(CN1CCN(S(=O)(=O)c2cccc(F)c2)CC1)Nc1ccnn1C1CCCC1 do in these assays?
CSC inhib: -2; A1 inh: 0; Beta apoptosis: -5; Mdm2-MdmX inh: 4

How did COc1ccccc1C(=O)N1CCN(C(=O)c2oc3ccc(C)cc3c2C)CC1 do in these assays?
CSC inhib: 12; A1 inh: 1; Beta apoptosis: 0; Mdm2-MdmX inh: 5; aSyn UTR inh: 36

What do the screens show for `Cc1ccc2c(c1)CCCN2C(=O)CCc1nc2ccccc2c(=O)[nH]1`?
A1 inh: 1; Beta apoptosis: 3; Mdm2-MdmX inh: 53*; Mdm2 MdmX conf: 60*; FLuc counter: 49*

Results for COc1ccc(NC(=O)C(=O)NCC2CCCN2S(=O)(=O)c2cc(C)ccc2C)cc1 (stereo not given) ?
CSC inhib: 51; A1 inh: 2; Beta apoptosis: 10; Mdm2-MdmX inh: 60*; aSyn UTR inh: 13; Mdm2 MdmX conf: 74*; FLuc counter: 48*

Results for COc1ccc(-c2onc3ccc(C(=O)/C=C/N(C)C)cc23)cc1 ?
CSC inhib: -2; A1 inh: 1; Beta apoptosis: -11; Mdm2-MdmX inh: 49; aSyn UTR inh: -4

How did Cc1ccc(N2CCN(C(=O)C3CCCN(c4ncnc5c4nc4n5CCCCC4)C3)CC2)c(C)c1 (stereo not given) do in these assays?
CSC inhib: 32; A1 inh: -1; Beta apoptosis: 11; Mdm2-MdmX inh: 72*; aSyn UTR inh: 10; Mdm2 MdmX conf: 39; FLuc counter: 56*

What do the screens show for `O=C(c1ccc(S(=O)(=O)c2cccc(Cl)c2)c([N+](=O)[O-])c1)N1CCN(Cc2ccccc2)CC1`?
A1 inh: 0; Mdm2-MdmX inh: 94*; aSyn UTR inh: -8; Mdm2 MdmX conf: 85*; FLuc counter: 58*

How did CCc1nnc(N/N=C/c2ccc(N3CCC(C)CC3)c([N+](=O)[O-])c2)n1N do in these assays?
CSC inhib: 0; A1 inh: 0; Beta apoptosis: -3; Mdm2-MdmX inh: 30; aSyn UTR inh: 0

Results for CC(C)=CCC/C(C)=C/CNC(=O)CC1C[C@H](C(=O)N(C(C)C)C(C)C)[C@@]2(C)c3[nH]c4ccccc4c3CCN2C1=O (stereo not given in full) ?
A1 inh: 0; Beta apoptosis: 10; Mdm2-MdmX inh: 53*; Mdm2 MdmX conf: -10
